The values below come from PubChem BioAssay AID1117361 (Southern Research Institute, 2015).

In all, about 3,600 compounds went through this assay and about 900 (25%) were called active. The rule behind the calls is not given here. A selection follows. Entries with a potency or affinity are not part of this list.

In the assay the target is Protein Tat (Human immunodeficiency virus type 1 group M subtype B (isolate HXB2)) (UniProt P04608). The experiment in a line: HIV-1 Tat–TAR interaction blockers – biochemical, fluorescence polarization, FAM-labeled TAR RNA, counter-screen for Vif-APOBEC3G degradation inhibitor project, dose response (AID 1117361). The following applies: Tat-TAR RNA binding; series mostly up to 100 µM. (In fluorescence polarisation assays a small probe gives low polarisation when free and higher when bound to something large.)
`CCCCn1c(CCNC(=O)CC)nc2ccccc21`: the outcome was inactive.
To `CCC(C)(C)NC(=O)C(c1ccc(F)cc1)N(Cc1ccco1)C(=O)c1cnccn1` (stereo unspecified) belongs “inactive”.
As for `CC(OC(=O)c1cccnc1)C(=O)NCc1ccc2c(c1)OCO2` (stereo unspecified), the entry is “inactive”; as for `O=C(COC(=O)c1ccccc1Br)Nc1nnc(-c2ccccc2)o1`, “inactive”; as for `Cc1cc(C)cc(NC2=CC(=O)CC(c3ccco3)C2)c1` (stereo unspecified), “inactive”.
As for `O=C(O)CCCC(=O)NCCc1cccc(Cl)c1`, the entry is “inactive”; as for `COc1ccc(CSc2nnnn2C)cc1F`, “inactive”; as for `COc1ccc(OC)c(C(=O)CSc2nnnn2C)c1`, “inactive”.
In the case of `CCOC(=O)C1(CCOC)CCN(Cc2cnc(-c3cccc(C)c3)nc2)CC1`, the result was inactive.
To `CCOC(=O)c1c(C)[nH]c(C(=O)COC(=O)CSCC(=O)N(CC)CC)c1C` belongs “inactive”; to `Cc1ccc(-c2csc(NC(=O)c3ccc(-c4ccccc4)cc3)n2)o1`, “inactive”; to `Cc1ccc(NCc2nnc(SCc3ccc(C#N)cc3)n2Cc2ccco2)c(C)c1`, “inactive”.
As for `c1ccc(Nc2ccccn2)cc1`, the compound was classed as inactive.
As for `CN(Cc1nc(-c2cccnc2)no1)S(=O)(=O)c1ccccc1`, the entry is “inactive”.
To `Cc1cccc2c1c1ccc3c(c1n2C)C(=O)C=CC3=O` belongs “inactive”.
As for `CCOC(=O)c1csc(N)c1-c1ccc([N+](=O)[O-])cc1`, the entry is “inactive”; as for `CCOc1ccc(NC(=O)C2CCCN(S(=O)(=O)c3c(C)nn(C)c3C)C2)cc1` (stereo unspecified), “inactive”; as for `COc1ccccc1N1CCN(C(=O)c2oc3cc(C)c(C)cc3c2C)CC1`, “inactive”.
For `CC(C)c1ccc(-c2nc(N3CCCCCC3)nc3n[nH]c(N)c23)cc1`, the outcome was inactive.
To `Cc1ccc(S(=O)(=O)N(CC(=O)NCCC2=CCCCC2)Cc2ccccc2F)cc1` belongs “inactive”; to `O=[N+]([O-])c1ccc2c(c1)S(=O)c1ccccc1-2` (stereo unspecified), “inactive”; to `COC(=O)CSc1nc2cc(C)cc(C)c2cc1C#N`, “inactive”.
To `COc1cccc(C(=O)Nc2nc3c(s2)CN(C)CC3)c1` belongs “inactive”; to `NC(=S)N=Nc1c(O)n(C2OC(=O)c3ccccc32)c2ccccc12` (stereo unspecified), “inactive”; to `CCOc1ccccc1C(=O)NCC(=O)OCC(=O)NCCc1ccc(S(N)(=O)=O)cc1`, “inactive”.
As for `COC(=O)c1c(C)[nH]c(C=O)c1-c1ccccc1`, the entry is “inactive”; as for `COC(=O)C(O)(CC(=O)c1ccc(OC)cc1)C(F)(F)F` (stereo unspecified), “inactive”.
Take `CCCC(NCC(=O)Nc1ccccc1C(=O)NC1CC1)c1ccccc1` (stereo unspecified): the outcome was inactive.
For the compound `COc1ccc(NC(=O)C2CCCN2S(=O)(=O)c2cccc3cccnc23)c(OC)c1` (stereo unspecified), the result was inactive.
To `O=C(C1CCC(CNS(=O)(=O)c2cccc3cccnc23)CC1)N1CCCC1` (stereo unspecified) belongs “inactive”; to `O=C(Nc1ccc(-c2noc(-c3cccs3)n2)cc1)c1cccnc1`, “inactive”; to `COc1ccc(-c2nc(C(N)=O)c3[nH]c(=O)n(-c4cccc(Cl)c4)c3n2)cc1OC`, “inactive”.
To `O=c1cc(-c2ccc(O)cc2)oc2cc(O)c(C3OC(CO)C(O)C(O)C3O)c(O)c12` (stereo unspecified) belongs “inactive”.
For the compound `CSCCC(NC(=O)C1CCC(C)CC1)C(=O)NCc1ccco1` (stereo unspecified), the outcome was inactive.
As for `Cc1ccc(-n2c(SCC(N)=O)nc3c([nH]c4ccccc43)c2=O)cc1`, the entry is “inactive”; as for `CN1C(=O)c2ccccc2C(C(=O)O)C1c1cccc(F)c1` (stereo unspecified), “inactive”.
For the compound `Cc1cc(O)c(C(C)C)cc1N=Cc1ccc([N+](=O)[O-])cc1`, the call was inactive.
As for `Cc1ccc(-n2ncc3c(=O)[nH]cnc32)c(C)c1`, the entry is “inactive”; as for `O=C(NC1CCCCC1)C(c1ccc(Cl)cc1)N(C(=O)c1ccccn1)c1cccnc1` (stereo unspecified), “inactive”; as for `COc1ccccc1NC(=O)c1cc2ccc(O)cc2o/c1=N\O`, “inactive”.
To `CCOC(=O)CSc1nnc(CNC(=O)c2cc(OC)c(OC)c(OC)c2)n1C` belongs “inactive”.
For `COC(=O)CSc1nnc(CNC(=O)Cc2ccccc2)n1-c1ccccc1OC`, the result was inactive.
For the compound `CCOc1ccc(OCCOc2cccc(C(F)(F)F)c2)cc1`, the compound was called inactive.
As for `Cn1c(CN2CCOCC2)nc2cc(NC(=O)c3ccc(F)cc3)ccc21`, the entry is “inactive”.
As for `O=C1N=C(N2CCOCC2)SC1=Cc1ccco1`, the entry is “inactive”; as for `COc1cccc(/C=C2\SC(N)=NC2=O)c1OS(=O)(=O)c1ccccc1`, “inactive”.
To `C/C(=C1\SC(N2CCOCC2)=NC1=O)c1ccccc1` belongs “inactive”.
As for `COc1cccc(-c2nc3n(n2)C(c2cccs2)C(C(=O)Nc2cccnc2)=C(C)N3)c1` (stereo unspecified), the compound was called inactive.
As for `O=C(CCc1ccccc1)NNC(=S)NCCc1ccccc1`, the entry is “inactive”; as for `Cc1cc(C(C)(C)C)ccc1OCCN(C)C`, “inactive”.
As to `COCCn1c(Sc2ccc(C)cc2)nc2c1c(=O)[nH]c(=O)n2C`, the compound was classed as inactive.
To `Nc1nc(Cl)cc(N2CCC(c3cc(-c4ccc(Cl)cc4Cl)n[nH]3)CC2)n1` belongs “inactive”.
As for `CCOC(=O)N1CCN(S(=O)(=O)c2ccc3c(c2)C(C)C(=O)N3)CC1` (stereo unspecified), the entry is “inactive”; as for `O=C(Nc1ccc2oc(=O)ccc2c1)c1ccc(-c2ccc(Cl)cc2)o1`, “inactive”; as for `COc1cccc(/C=N/n2c(N)c(S(=O)(=O)c3cccs3)c3nc4ccccc4nc32)c1`, “inactive”.
For the compound `COc1ccc(S(=O)(=O)N2CCN(C(=O)c3cc(-c4ccccc4OC)n[nH]3)CC2)cc1`, the result was inactive.
As for `CCCN(C(=S)Nc1ccccc1)C1CCS(=O)(=O)C1` (stereo unspecified), the entry is “inactive”; as for `COc1cccc(C2NC(=O)NC(O)(C(F)(F)F)C2C(=O)c2cccnc2)c1OC` (stereo unspecified), “inactive”; as for `CCn1c(COc2ccc3c(c2)OCO3)nnc1SCC(=O)c1ccc(Cl)cc1`, “inactive”.
To `Nc1cccc(-c2nc3ccc(N)cc3s2)c1` belongs “inactive”; to `Cc1[nH]n(-c2nc(-c3ccccc3F)cc(=O)[nH]2)c(=O)c1CCO`, “inactive”.
As for `NC(=O)C1Cc2ccccc2CN1C(=O)c1nn(Cc2ccccc2)c(=O)c2ccccc12` (stereo unspecified), the entry is “inactive”; as for `COc1ccc(/C=N/NC(=O)CN2CCN(Cc3ccccc3)CC2)cc1Br`, “inactive”.
On to `COc1ccc(C2Nc3ccccc3C(=O)N2c2ccc(Cl)cc2)cc1Cn1cc([N+](=O)[O-])cn1` (stereo unspecified), for which the compound was called inactive.
As for `Cc1ccc(S(=O)(=O)N=Nc2c(O)[nH]c3ccccc23)cc1`, the entry is “inactive”.
To `CN(C)c1ccc(/C=N\NC(=O)c2csnn2)cc1` belongs “inactive”; to `COc1ccc(S(=O)(=O)N2CCC(C(=O)NCc3ccco3)CC2)cc1`, “inactive”; to `CCC(Cc1ccccc1)NC(=O)C1CCN(S(=O)(=O)c2c(C)noc2C)CC1` (stereo unspecified), “inactive”.
Take `COc1ccc(OCCNS(=O)(=O)c2ccccc2)cc1`: the compound was called inactive.
As for `CN1CCN(c2ccccc2NC(=O)C(Cc2ccccc2)n2cccc2)CC1` (stereo unspecified), the compound was classed as inactive.
As for `CCCCNC(=O)c1onc(CSc2cccc(OCC)c2)c1C(=O)O`, the entry is “inactive”.
Regarding `COc1cccc(Cn2nnc(C(=O)NCCc3ccc(Cl)cc3)c2N)c1`, the call was inactive.
To `COc1cccc(-c2nn(C)c3sc(C(=O)Nc4ccc5c(c4)OCCO5)cc23)c1` belongs “inactive”; to `Cc1nc(N)nc(C)c1Cc1ccccc1`, “inactive”.
As for `CCOC(=O)C1=C(N)OC2=C(C(=O)CCC2)C1c1ccc(C)s1` (stereo unspecified), the entry is “inactive”; as for `O=C(O)Cc1ccc(C(=O)c2ccccc2)s1`, “inactive”.
As for `CCS(=O)(=O)N1CCN(C(=O)CC(C)C)CC1`, the entry is “inactive”; as for `Cn1c(-c2ccc(Cl)cc2)ccc(C#N)c1=O`, “inactive”.
As for `CCOC(=O)N1CCN(C(=O)c2cnc3n(c2=O)CCS3)CC1`, the result was inactive.
Regarding `CCOC(=O)c1c(NC(=O)C(C)N2CCN(C(=O)c3ccco3)CC2)sc2c1CCCC2` (stereo unspecified), the compound was called inactive.
To `c1ccc(-n2c(SCc3ccncc3)nnc2-c2ccco2)cc1` belongs “inactive”; to `Cn1c(CSc2nnc(SCc3ccccc3)s2)nc2ccccc21`, “inactive”.
To `Nc1ccccc1-c1nnc(SCc2ccccc2Cl)[nH]c1=O` belongs “inactive”; to `Nc1nc(SCc2ccccc2Cl)n[nH]1`, “inactive”; to `O=C(c1ccc(F)cc1)N1CCC(C(=O)N(Cc2ccccc2)c2ccccc2)CC1`, “inactive”.
As for `CCCCNC(=O)Oc1cccc(N2CCCC2=O)c1`, the entry is “inactive”.
For the compound `COCCn1c(N)c(NCc2ccccc2)c(=O)n(CC(=O)Nc2cc(C)ccc2C)c1=O`, the call was inactive.
Turning to `COc1ccc(C(C)=O)cc1CN1C(=O)NC2(CCCC2)C1=O`, the call was inactive.
To `COc1ccc(S(=O)(=O)N2CCC(NC(=O)OCc3c(Cl)cccc3Cl)CC2)cc1` belongs “inactive”; to `CN1CCN(S(=O)(=O)c2ccc(NC(=O)Nc3cccc(Cl)c3)cc2)CC1`, “inactive”.
As for `O=C(CSCc1ccc(Br)cc1)NC1CC1`, the entry is “inactive”; as for `Oc1ccc(/C=C/c2cc(O)cc(O)c2)cc1`, “inactive”; as for `COc1ccc(F)cc1S(=O)(=O)Nc1cc2c3c(c1)CC(=O)N3CCC2`, “inactive”.
`CCC(C)NC(=O)CSc1nc2n[nH]c(C)c2c(=N)n1-c1ccc(OC)cc1` (stereo unspecified): the result was inactive.
To `CCOC(=O)C1=C(C)OC(N)=C(C#N)C1c1cc(Cl)c(OCC(N)=O)c(OC)c1` (stereo unspecified) belongs “inactive”.
With `CN1C(=O)C2(C(C#N)=C(N)Oc3c2oc(CO)cc3=O)c2ccccc21` (stereo unspecified), the outcome was inactive.
To `COC(=O)c1ccccc1NC(=O)CNC(=O)c1ccc(OC)cc1` belongs “inactive”; to `Cc1ccc(-c2csc(NC(=O)Cc3cccs3)n2)cc1C`, “inactive”; to `O=C(Cc1cccs1)Nc1cccc(-c2nc3ccccc3o2)c1`, “inactive”.
Take `Cc1nc2ccc(NC(=O)Cc3cccs3)cc2s1`: the result was inactive.
As to `COC(=O)C1=C(CSc2nc3ccccc3o2)NC(=O)NC1c1cc(C)ccc1C` (stereo unspecified), the compound was called inactive.
For the compound `COc1ccc(NS(=O)(=O)c2cc(N=Nc3c(O)[nH]c(=O)[nH]c3=O)ccc2Cl)cc1`, the compound was classed as inactive.
To `CC1(C)C2CCC1(C)C(OC(=O)C[n+]1ccccc1)C2` (stereo unspecified) belongs “inactive”; to `CCc1ccccc1NC(=O)N1CCc2ccccc21`, “inactive”.
To `CC(=O)Nc1nnc(SCC(=O)N2CCCc3ccccc32)s1` belongs “inactive”.
In the case of `COc1ccc(-c2nc(CS(=O)CC(=O)NC3CCCc4ccccc43)c(C)o2)cc1OC` (stereo unspecified), the call was inactive.
For `Cc1ccc(S(=O)(=O)N2CCCC(C(=O)O)C2)s1` (stereo unspecified), the compound was called inactive.
To `O=S(=O)(c1ccc(Br)s1)N1CCCCC1` belongs “inactive”; to `CCN(CC)CCNC1=NCCn2c1cc1cc(OC)ccc12`, “inactive”.
To `CCc1noc(N)c1C(=O)Nc1ccc(F)c(Cl)c1` belongs “inactive”; to `CCNC(=O)NC(=O)C(C)OC(=O)c1oc2ccc(OCC)cc2c1C` (stereo unspecified), “inactive”.
